# Data published in PubChem BioAssay (Tox21).
# Results filed as inconclusive are left out. Where a call stands in place of a potency, no number is given. The source made the active and inactive calls. The call rests on the fitted dose curve; in most records, active means well fitted cell-killing curve with a large enough effect in the repeat runs; inconclusive means weak or mixed curves, or effect the other way; inactive means flat fitted curve, though single readings scatter.
# Test: cAMP Responsive Elements (CRE) small molecule agonists, cell-based qHTS assay: qHTS cell viability counter screen (AID 2060914);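 further: viability read after 3 h of compound exposure; nearly all actives have a fitted effect of over 50% in size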
# Conditions: CRE-bla HEK293T viability, CellTiter-Glo luminescence, 5 h; series mostly up to 92.4 µM
# From the text: National Center for Advancing Translational Sciences [NCATS]
# Division of Preclinical Innovation [DPI]
# U.S. Environmental Protection Agency [EPA]
# National Institutes of Environmental Health Sciences [NIEHS]
# National Toxicology Program [NTP]
# U.S. Food and Drug Administration [FDA]
# CREB (cyclic-AMP Responsive Element Binding Protein) is a cellular transcription factor. It binds to certain DNA sequences called cAMP Responsive Elements (CRE) and regulates the transcription of the genes. […] This cell line can be used to find agonists/antagonists of the cyclic AMP signaling pathway. The activation of the report gene under culture conditions can be detected by fluorescence intensity. This cell line has been used to screen the Tox21 10K compound library to identify agonists that induce oxidative stress. The cytotoxicity of the Tox21 compound library against the CRE-bla cell line was tested in parallel by measuring the cell viability using CellTiter-Glo assay (Promega, Madison, WI) in the same wells.
# Tox21 Assay Protocol Summary:
# CRE-bla Hek 293T cells were suspended in assay medium (DMEM containing 10% dialyzed FBS, 0.1 mM NEAA, 1 mM sodium pyruvate and 25 mM HEPES) and dispensed at 2,000 cells/5 uL /well into 1536-well black wall/clear bottom plates using a Multidrop Combi (ThermoFisher Scientific, Waltham, MA) dispenser. After the assay plates were incubated at 37 C/5% CO2 for 18 hrs, 23 nL of compounds dissolved in DMSO, positive controls or DMSO only was transferred to the assay plate by a pintool workstation (Kalypsys, San Diego, CA). After the plates were incubated at 37 C/5% CO2 for 3 hrs, 1 uL of LiveBLAzer B/G FRET substrate (Invitrogen, Carlsbad, CA) was added to each well using Bioraptr Flying Reagent Dispenser (FRD, Aurora Discovery, San Diego, CA). The plates were incubated at room temperature for 2 h, then fluorescence intensities were measured using an Envision plate reader (PerkinElmer, Shelton, CT) at Excitation 405nm, Emission 460nm and 530nm. The % activity was determined from the ratio of 460nm/530nm. For cell viability readout that measures cytotoxicity, 4 uL /well of CellTiter-Glo reagent was added into the assay plates using Bioraptr FRD. After 30 min incubation at room temperature, the luminescence intensity in the assay plates was measured using a ViewLux (PerkinElmer, Shelton, CT) plate reader.
Compound,Potency,"activity change, negative = cytotoxicity"
CCO/C([O-])=N/c1c[n+](N2CCOCC2)no1,inactive,
C[C@]12CC[C@@H]3c4ccc(O)cc4CC[C@H]3[C@@H]1CCC2=O,inactive,
Clc1nc2ccccc2nc1Cl,inactive,
Cc1cccc(C)c1O,inactive,
O=C1Cc2cc(CCN3CCN(c4nsc5ccccc45)CC3)c(Cl)cc2N1,inactive,
CN(C)Cc1cc(CN(C)C)c(O)c(CN(C)C)c1,inactive,
Cc1ccc(N(CCO)CCO)cc1,inactive,
C1=CCC(c2ccccc2)CC1 (stereo not given),inactive,
Cc1ccc(N)c(S(=O)(=O)O)c1,inactive,
CC(=O)OCCOC(C)=O,inactive,
Clc1ccc2c(c1)CCc1cccnc1C2=C1CCNCC1,inactive,
COS(C)(=O)=O,inactive,
CC(=O)OCC(=O)[C@@]1(O)CCC2C3CCC4=CC(=O)CC[C@]4(C)C3[C@@H](O)C[C@@]21C (stereo not given in full),inactive,
c1c[nH]cn1,inactive,
COc1ccc(NC(C)=O)cc1,inactive,
CC(=O)Nc1ccc(S(=O)(=O)Nc2ccc([N+](=O)[O-])cc2)cc1,inactive,
CCCCCCCCCCCCCC(=O)OCC,inactive,
Oc1ccc(C(O)CNCCCCCCNCC(O)c2ccc(O)c(O)c2)cc1O (stereo not given),inactive,
N[C@@H](CCC(=O)N[C@@H](CS)C(=O)NCC(=O)O)C(=O)O,,-1.41% [at 18.9 µM] (inactive)
OC[C@H]1O[C@@](CO)(O[C@H]2O[C@H](CO)[C@@H](O)[C@H](O)[C@H]2O)[C@@H](O)[C@@H]1O,inactive,

Compound,Potency,"activity change, negative = cytotoxicity"
Cc1cc2c(cc1C(F)(F)F)N(C(=O)Nc1ccc(Oc3cccnc3C)nc1)CC2,inactive,
CCCCC,inactive,
C=CCCCCCCCCO,inactive,
Cc1ccnc(NS(=O)(=O)c2ccc(N)cc2)n1,inactive,
COC(=O)C1=C(C)NC(C)=C(C(=O)OC(C)C)C1c1cccc2nonc12 (stereo not given),inactive,
CCN[C@H]1C[C@H](C)S(=O)(=O)c2sc(S(N)(=O)=O)cc21,inactive,
C=C(C)C(=O)OCCOC(=O)CC(C)=O,inactive,
COC(=O)C(C)O (stereo not given),inactive,
CC(C)=CCC[C@H](C)CC=O,inactive,
COP(=O)(O)OP(=O)(O)OC,inactive,
CCN(CC)CC(=O)OCC(=O)[C@@]1(O)CC[C@H]2[C@@H]3CCC4=CC(=O)CC[C@]4(C)[C@H]3[C@@H](O)C[C@@]21C,inactive,
Cc1ccc(C(C)C)cc2c(C)ccc1-2,inactive,
[K+],inactive,
COc1cc2c(cc1OC)-c1cc3ccc(OC)c(OC)c3c[n+]1CC2,inactive,
CCN1CCN(C(=O)N[C@@H](C(=O)N[C@@H]2C(=O)N3[C@@H]2SC(C)(C)[C@H]3C(=O)O)c2ccccc2)C(=O)C1=O,inactive,
Cc1ccc(C)c(N)c1,inactive,
Nc1ncnc(Nc2ccccc2)n1,inactive,
Nc1ccc2cc(S(=O)(=O)O)cc(O)c2c1N=Nc1ccccc1C(F)(F)F,inactive,
CCN1CCN(C(=O)N[C@@H](C(=O)N[C@@H]2C(=O)N3C(C(=O)O)=C(CSc4nnnn4C)CS[C@H]23)c2ccc(O)cc2)C(=O)C1=O,inactive,
CC(C)CC=O,inactive,
